Assay results from PubChem BioAssay AID485344 (National Center for Advancing Translational Sciences (NCATS), 2010).
Out of some 340,000 compounds screened, about 6,900 (2%) were called active. The full list was thinned out, with actives kept by preference. Unmarked numbers belong to inactive results. No stated cut-off is given here; in the data, active means inhibition above about 30%; inactive means below that, where a call was filed.

The molecules below were run against D(2) dopamine receptor (Homo sapiens) (UniProt P14416) (assay: HTS Assay for Allosteric Antagonists of the Human D2 Dopamine Receptor: Primary Screen for Antagonists). Conditions: HEK293 TREx D2 cells, calcium flux, dopamine EC80; at 10 µM; active compounds read high.
Chain of D(2) dopamine receptor (Homo sapiens) (P14416 whole entry, looked up): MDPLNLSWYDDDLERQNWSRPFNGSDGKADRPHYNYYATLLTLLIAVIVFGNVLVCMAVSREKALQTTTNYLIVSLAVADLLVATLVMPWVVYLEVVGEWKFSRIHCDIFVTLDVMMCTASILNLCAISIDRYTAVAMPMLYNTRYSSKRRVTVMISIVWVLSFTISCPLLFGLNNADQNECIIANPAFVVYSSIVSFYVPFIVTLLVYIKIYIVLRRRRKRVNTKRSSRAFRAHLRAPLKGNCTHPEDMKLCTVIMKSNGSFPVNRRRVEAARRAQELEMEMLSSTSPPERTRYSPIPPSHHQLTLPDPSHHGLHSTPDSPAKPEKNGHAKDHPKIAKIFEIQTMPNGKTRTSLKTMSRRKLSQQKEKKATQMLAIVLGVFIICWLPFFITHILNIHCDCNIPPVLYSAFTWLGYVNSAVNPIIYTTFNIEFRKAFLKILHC
Procedure, shortened: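 Antagonism is scored as inhibition of an EC80 dopamine-evoked calcium signal in a force-coupled, tetracycline-inducible HEK293 T-REx D2 line, with compound present 180 s before agonist.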
Further: 0% is about no effect.

Structure (SMILES)	inhibition
COc1ccc(CN2CCNC(=O)C2CC(=O)NCc2cn[nH]c2-c2ccccc2)c(F)c1 (stereo unspecified)	-65.2%
Cc1nc(N2CCN(c3ccccn3)CC2)c2c(C)c(C(=O)Nc3ccc(F)cc3)sc2n1	8.07%
O=C(OCC(=O)N1CCCCCC1)c1cnc(Cl)c(Cl)c1	-0.916%
C=CCSc1ccc(S(=O)(=O)N2CCN(C)CC2)cn1	6.94%
Cc1cccc(NS(=O)(=O)c2cccc(C(=O)NNC(=O)c3ccccc3O)c2)c1	-12.1%
CNCC(O)CN1CCN(c2ccccc2OC)CC1 (stereo unspecified)	-12.4%
COc1ccccc1CNS(=O)(=O)c1cc(C(=O)NCc2ccccn2)c(Cl)cc1Cl	-2.76%
CC1CCCCC12NC(=O)N(CC(=O)OCC(=O)NCc1ccc(F)cc1)C2=O (stereo unspecified)	-29.1%
COc1ccccc1CC(=O)NCCc1c[nH]c2ccccc12	-11.6%
Oc1ccc(CN2CCN(c3ncccn3)CC2)cc1	84.3% (active)
CCn1nc(C(=O)NNC(=O)C2CSC3(C)CCC(=O)N23)c2ccccc2c1=O (stereo unspecified)	-19.4%
CC(C)(C)SCCNC(=O)c1cccc([N+](=O)[O-])c1	7.44%
Cc1ccc(C)c(NC(=O)CN(C)C(=O)c2ccc3ncsc3c2)c1	17.4%
Cc1cc(C)cc(NC(=S)NCc2ccc(F)cc2)c1	17.7%
O=C(NC1CCCCCC1)C1CCN(C(=O)c2ccc(Cl)cc2)CC1	-21.8%
COc1cccc(C(=O)NNC(=O)c2cccc(F)c2)c1	0.993%
Cc1ccc(Nc2nnc(SC(C)C(=O)NC3CC3)s2)cc1 (stereo unspecified)	-31.5%
CCOc1ccc(Br)cc1S(=O)(=O)N1CCC(C(=O)O)CC1	39.3% (active)
COc1cc([N+](=O)[O-])ccc1NC(=O)COC(=O)CCOc1ccc(C)cc1	-25.8%
Cc1cc(-c2nnc(CCC(=O)NC(c3ccccc3)c3ccccc3)o2)no1	4.61%
CCN(C(=O)COC(=O)C1CCN(S(=O)(=O)c2ccc(C)c(C)c2)CC1)C1CCS(=O)(=O)C1 (stereo unspecified)	10.6%
COc1ccc(OC)c(CNC(=O)Cn2nc(C)c3c(C)n(-c4ccc(C)cc4)nc3c2=O)c1	30% (active)
Cn1c(C(=O)NCCCN2CCN(c3cccc(Cl)c3)CC2)cc2c(=O)n(C)c3ccccc3c21	95.2% (active)

Structure (SMILES)	inhibition
O=C(CC(c1ccccc1)c1ccccc1)NCC(O)c1ccc([N+](=O)[O-])cc1 (stereo unspecified)	-8.44%
O=C(c1ccco1)N1CCN(C(=O)c2ccc(COc3ccc(F)cc3)o2)CC1	1.11%
CCCC(C)C(=O)OCC(=O)Nc1c(Br)cc(C)cc1Br (stereo unspecified)	39.9% (active)
CCC(C)NC(=O)c1ccc(NC(=O)CC2SC(N3CCCCC3)=NC2=O)cc1 (stereo unspecified)	-4.54%
Cc1cc(C(=O)CCC(=O)NNC(=O)c2ccccc2O)c(C)s1	19.4%
COC(=O)/C(=C1\Oc2ccc(C(C)(C)C)cc2S1)C(F)(F)F	0.21%
Cc1ccc2c(CN3CCN(S(=O)(=O)c4ccccc4C(F)(F)F)CC3)cc(=O)oc2c1	-23.9%
CCC(C)N(C(=O)CSc1nnnn1-c1ccccc1OC)C1CCS(=O)(=O)C1 (stereo unspecified)	-18.8%
Cc1ccc2cc(CCNC(=O)c3ccc4c(c3)OCO4)c(=O)[nH]c2c1	-22%
CC(=O)C1=C(C)NC(=O)NC1c1cc(Br)ccc1OCC#N (stereo unspecified)	-0.972%
CN(CC(=O)Nc1ccc(Cl)cc1)CC(=O)Nc1cccc2ccccc12	-6.32%
CCOC(=O)Cn1c(CN(Cc2ccccc2)Cc2ccccc2)nc2c1c(=O)[nH]c(=O)n2C	-7.46%
CNS(=O)(=O)c1ccc(C(=O)NCC(=O)NCCc2ccc3c(c2)OCCO3)cc1	-17.4%
CCOc1ccc(NC(=O)CN(C)C(=O)c2cccc(S(=O)(=O)N3CCCC3)c2)cc1OCC	-1.88%
CN(CC(=O)NCCc1ccc(F)cc1)CC(=O)Nc1ccc(F)c(F)c1F	-4.31%
CC(=O)Nc1ccc(NC(=O)CCN2C(=O)C3CC=CCC3C2=O)cc1 (stereo unspecified)	16.4%
COc1ccc(C2CC(=O)Oc3ccc(C(C)(C)C)cc32)cc1 (stereo unspecified)	40.2% (active)
O=C(NCC1COc2ccccc2O1)C1(c2ccccc2)CCCC1 (stereo unspecified)	2.24%
N#Cc1ccc(COC(=O)Cn2nnc(-c3ccccc3)n2)cc1	32.5% (active)
Cc1ccccc1C(OCCN(C)C)C1CCCCC1 (stereo unspecified)	86.8% (active)
CCOC(=O)Cc1csc(SCC(=O)Nc2ccc(C)cc2F)n1	0.767%
COC(=O)CCNc1ccc2c(c1)OCCO2	0.987%
O=C(CCCN1CCc2[nH]c3ccc(F)cc3c2C1)c1ccc(F)cc1	92.7% (active)
